# High-throughput results: PubChem, National Center for Advancing Translational Sciences (NCATS)
# Shown are actives, neighbours in structure and some others; about 7.3% of the full set was active somewhere.
# Rab9 prom act – activators of Rab9 promoter; 320,000 tested, 2.8% active; Huh7 Rab9 promoter-luciferase reporter, luminescence, 24 h; Potency, µM (top dose mostly 9.22 µM), for inactives: top-dose activation, negative = inhibition, most hits filed as activators; further: % of control where 0% means no effect; nearly all actives have a fitted effect of over 60% in size
#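 Huh7 reporter line, Rab9 promoter upstream of luciferase. Compound exposure 24 h at 37 °C in reduced-serum medium with 10% FBS. Read-out: luminescence.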
# ELG1 genotox – induces genotoxicity in HEK293T cells with luciferase-tagged ELG1. Potency, µM (titrated, usually from 46 µM), inactives show top-dose activity change, positive = activation, hits mostly activators. HEK293T ELG1-luciferase reporter, luminescence, 16 h. 330,000 tested, 1.3% active. AID 504466; further: % of control where 0% means no effect; nearly all actives have a fitted effect of over 60% in size
#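 DMSO vehicle served as control against compound-treated ELG1-luciferase HEK293T cells; exposure lasted 16 hr at 37 °C and 5% CO2, followed by ONE-Glo luminescence detection after 30 min.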
# SMN2 splice up – SMN2 splice variant enhancement | HEK293 SMN2-luciferase splicing reporter, luminescence, 30-36 h | Potency, µM (doses to about 46.1 µM), for inactives: at the highest dose activity change, positive = activation, usual class: activators | 210,000 tested, 2.8% active | AID 1458; further: % of control where 0% means no effect; nearly all actives have a fitted effect of over 55% in size
#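 HEK293 cells carry an SMN2 […]–luciferase reporter in which exon 7 inclusion puts luciferase in frame. Cells were plated 10-12 h before compound addition, then incubated 30-36 h at 37C. ONE-Glo luminescence was read; sodium butyrate at 4.5 mM final served as control.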
# NPC1 promoter act – activators of NPC1 promoter; Huh7 NPC1 promoter luciferase reporter, 24 h; Potency, µM (highest dose often 9.22 µM), inactives show at the highest dose activation, actives largely listed as activators; 320,000 tested, 2.4% active; AID 485313; further: % of control where 0% means no effect; nearly all actives have a fitted effect of over 60% in size
#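 Compounds in DMSO were transferred onto Huh7 NPC1-luciferase reporter cells pre-incubated 2 h; after 24 h at 37 °C, Amplite reagent was dispensed and luminescence recorded 10 min later.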
# FLuc counter – inhibits or activates purified firefly luciferase, miR-21 counter-screen | 360,000 tested, 6.9% active | AID 588342 | Potency, µM (highest dose often 57.5 µM), without a hit: top-dose activity change, negative = inhibition, actives largely listed as inhibitors | purified FLuc, Km substrates, luminescence inhibition;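 further: plate controls were vehicle for no effect and reference inhibitor for full effect; nearly all actives have a fitted effect of over 55% in size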
# Target sequence (P08659 whole entry, looked up): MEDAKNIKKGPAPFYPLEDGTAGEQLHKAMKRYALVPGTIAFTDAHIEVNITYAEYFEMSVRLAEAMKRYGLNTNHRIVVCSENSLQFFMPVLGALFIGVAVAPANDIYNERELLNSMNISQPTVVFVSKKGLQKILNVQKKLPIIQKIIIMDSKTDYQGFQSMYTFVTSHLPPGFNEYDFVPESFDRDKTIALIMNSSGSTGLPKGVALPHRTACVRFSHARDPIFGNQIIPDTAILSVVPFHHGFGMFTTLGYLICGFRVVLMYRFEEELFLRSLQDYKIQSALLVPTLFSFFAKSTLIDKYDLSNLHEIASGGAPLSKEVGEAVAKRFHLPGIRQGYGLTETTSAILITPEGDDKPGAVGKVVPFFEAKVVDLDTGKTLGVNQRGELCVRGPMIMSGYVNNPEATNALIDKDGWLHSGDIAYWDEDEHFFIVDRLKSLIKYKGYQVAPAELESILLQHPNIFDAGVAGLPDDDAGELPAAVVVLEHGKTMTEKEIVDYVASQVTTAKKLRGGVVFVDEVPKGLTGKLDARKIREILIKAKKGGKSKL
#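 Biochemical qHTS of compounds, final roughly 60 µM downward over six points, against 10 nM purified firefly luciferase using Km concentrations of substrates (10 uM D-luciferin, 10 uM ATP) in Tris acetate pH 7.5 buffer; luminescence output.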
# uPA surface inh – blocks generation of uPA at the cell surface; Potency, µM (doses to about 38.3 µM), for the others: top-dose activity change, negative = inhibition, actives largely listed as inhibitors; cell surface uPA generation assay, qHTS; 330,000 tested, 0.31% active; active means well fitted inhibition curve with a large enough effect; inconclusive means small, poorly fitted or top-dose-only effect; inactive means no such curve, though single readings can be large or run the other way; tested in mouse RAW 264.7 cells; further: on the % scale 0 is the no-effect control and ±100 the full control effect; nearly all actives have a fitted effect of over 55% in size
# * hit, by the source's call; ? = inconclusive; · = no result shown. Unless noted, the call rests on the fitted dose curve; in most records, active means well fitted curve in the direction sought with a large enough effect; inconclusive means small, poorly fitted or top-dose-only effect, or another doubt; inactive means no such curve, though single readings can be large; an effect the other way counts as inactive or inconclusive. Potency means the concentration at half of the fitted maximal effect.
SMILES,Rab9 prom act,ELG1 genotox,SMN2 splice up,NPC1 promoter act,FLuc counter,uPA surface inh
Cc1cc(C)cc(NS(=O)(=O)c2ccc3c(c2)CCCN3C(=O)C2CCC2)c1,·,·,·,·,-15.9%,·
COC(=O)c1nnc(SC)nc1C(=O)OC,·,·,-0.3%,·,·,·
CC(=O)CSc1nc2ccccc2o1,19.2%,?,2.6%,5.2%,-15.7%,1.7%
COc1ccc(C(=O)/C=C/c2cn(CC(O)CN3CCOCC3)c3ccccc23)cc1 (configuration not stated),1.0%,-6.5%,-51.0%,9.7%,15.1µM*,-9.2%
COc1ccc(CCNC(=O)CCc2c(C)c3ccc(O)c(C)c3oc2=O)cc1,·,·,·,·,6.5%,·
Cc1cccc(C)c1NC(=S)N(CCCN1CCOCC1)Cc1cccnc1,-9.6%,1.8%,2.7%,-1.1%,-3.5%,1.0%
O=C(Nc1nnc(C2CCCCC2)s1)c1cccs1,2.82µM*,?,14.1µM*,2.24µM*,4.78µM*,·
Cc1cccnc1NC(=O)Nc1ccccc1,3.98µM*,?,·,?,10.7µM*,2.6%
O=C(c1cnn(-c2ccccc2)c1)c1cc(Br)ccc1O,1.4%,0.8%,·,-1.7%,6.2%,-0.8%
CN(C)c1ccc(C(=O)OCC(=O)c2ccc[nH]2)cc1,·,16.4µM*,·,·,·,3.7%
Nc1cc(N)nc(SCc2ccccc2)n1,2.82µM*,?,11.2µM*,?,19µM*,-2.0%
Cc1ccc(C#N)c(SCc2nnc(-c3ccc(Cl)cc3)o2)n1,0.8%,?,-82.4%,-1.5%,0.426µM*,?
CC1Cc2ccccc2N1c1ncnc2nc[nH]c12 (configuration not stated),13.3%,1.6%,28.6%,21.8%,21.3µM*,8.0%
O=C(Nc1ccc([N+](=O)[O-])cc1)c1ccccc1,3.16µM*,14.5%,·,2.24µM*,16.9µM*,3.3%
O=C(NCC(c1ccco1)N1CCc2ccccc21)C(=O)Nc1ccc(F)cc1F (configuration not stated),-14.7%,?,·,-17.4%,-9.2%,3.16µM*
CN(CC(=O)N1CCCCCC1)S(=O)(=O)c1ccccc1,?,?,·,3.16µM*,?,0.7%
CCOC(=O)NC(=O)CSc1nc(-c2ccc(C)c(C)c2)cn1-c1ccccc1,2.24µM*,?,-18.5%,?,16.9µM*,0.0%
Clc1ccc(-c2cnc3n2CCC3)cc1,?,12.3%,-2.0%,22.0%,13.5µM*,·
CC1SCC(NC(=O)c2ccc(Cl)cc2)CS1 (configuration not stated),?,?,·,?,?,0.8%
Cc1ccnc(N/C=C/C(=O)c2ccc(Br)cc2)c1,1.12µM*,?,·,1.58µM*,0.953µM*,-10.8%
O=C(Nc1nc2c(F)cc(F)cc2s1)c1ccc2c(c1)OCCO2,0.316µM*,·,·,0.794µM*,0.601µM*,·
COc1ccc2c(c1OC)C(=O)OC2Nc1nc(-c2cc3cc([N+](=O)[O-])ccc3oc2=O)cs1 (configuration not stated),-3.5%,1.6%,0.8%,-0.9%,?,-0.5%
O=C(Nc1ccc2c(c1)OCCO2)c1ccccn1,0.316µM*,1.03µM*,1.26µM*,0.794µM*,0.849µM*,3.55µM*
O=C(OCC(=O)c1ccc[nH]1)c1ccc(Cl)c(Cl)c1,·,-2.4%,·,·,·,4.0%
O=C(Nc1nnc(S(=O)(=O)N2CCOCC2)s1)c1ccccc1,?,7.6%,·,18.9%,?,-0.3%
SMILES,Rab9 prom act,ELG1 genotox,SMN2 splice up,NPC1 promoter act,FLuc counter,uPA surface inh
CCN(c1ccc(OC)cc1)S(=O)(=O)c1nnc(NC(=O)C2CCCCC2)s1,-2.2%,2.2%,·,-1.9%,0.6%,-1.7%
COC(=O)c1sc(-c2ccc(Cl)cc2)cc1NC(=O)COCC(=O)O,2.8%,4.8%,·,3.0%,?,2.1%
COc1ccc(-c2oc3cc(O)c(OC)c(O)c3c(=O)c2OC)cc1,-0.6%,18.1%,·,-19.5%,19µM*,?
COc1ccc(CCNC(=O)C(=O)NCC(c2ccco2)S(=O)(=O)c2ccc(F)cc2)cc1 (configuration not stated),·,·,·,·,-1.6%,·
O=C1C(Cc2c[nH]c3ccccc23)NC(=S)N1Cc1ccccc1 (configuration not stated),-2.3%,-3.6%,-3.9%,-1.8%,2.8%,8.7%
CC(C)CCN1C(=O)c2ccc(C(=O)Nc3ccc(O)cc3C(=O)O)cc2C1=O,2.4%,-0.5%,·,0.7%,19µM*,15.8%
Cc1ccc(/C(O)=C2/C(=O)C(=O)N(Cc3cccnc3)C2c2ccccn2)cc1 (configuration not stated),-3.0%,-0.6%,?,0.7%,1.3%,0.1%
Cc1ccc(S(=O)(=O)Oc2ccc(/C=C3\N=C(c4cccc(C)c4)OC3=O)cc2)cc1,6.9%,-4.1%,-8.7%,-0.3%,1.8%,-0.3%
O=c1cc(-c2ccccc2)oc2ccccc12,?,20.6µM*,?,?,?,-23.1%
N#CCCNS(=O)(=O)c1ccc(C(=O)OCC2CCCCC2)cc1,-3.9%,-3.8%,·,-4.7%,-1.5%,1.0%
COc1ccccc1C(=O)Nc1cccc(OCc2cc(=O)n3c4c(sc3n2)CCCC4)c1,·,·,12.6%,·,6.01µM*,·
Nc1nc2c(s1)COc1ccccc1-2,17.4%,10.2%,·,13.4%,?,-2.8%
Cc1ccc(N=CC2=C(O)CC(c3ccco3)CC2=O)cc1 (configuration not stated),11.4%,8.2%,-14.4%,0.8%,10.7µM*,-0.5%
O=C(CSc1nc2ccccc2n1Cc1ccc(Cl)cc1)N/N=C/c1ccc(C(=O)O)cc1,-9.3%,1.4%,-1.7%,-6.3%,?,2.3%
CCc1ccc(CN(Cc2ccco2)C(=O)COc2ccccc2Cl)cc1,·,·,-24.5%,·,-13.5%,·
O=C(CNC(=O)c1ccco1)NCC(=O)OCc1c(F)cccc1Cl,11.2%,2.8%,·,-1.7%,5.0%,-0.7%
CCc1ccccc1N1C(=O)N(Cc2cc(=O)n3ccccc3n2)c2ccccc2S1(=O)=O,·,·,·,·,0.9%,·
O=S(=O)(c1ccc(Br)cc1)N1CCn2cccc2C1c1ccc(Br)cc1 (configuration not stated),·,·,·,·,0.1%,·
O=C(O)c1cccc(NC(=S)NC(=O)c2cccc(OCc3ccccc3)c2)c1,?,8.6%,·,25.0%,19µM*,-12.2%
CCCc1nnc(NC(=O)Cc2coc3c(C)c(C)ccc23)s1,·,·,9.0%,·,0.5%,·
O=C(NCCO)c1ccc(Cl)c(Cl)c1,-3.9%,4.5%,-0.7%,1.4%,1.3%,-0.3%
COc1ccc(C(=O)NCC(=O)c2ccccc2)cc1,3.55µM*,9.2µM*,·,2.82µM*,12µM*,?
COC1=C/C(=C/c2c(O)c(C#N)c3ccccn23)C=CC1=O,-0.4%,14.7%,·,-1.9%,15.1µM*,1.1%
